# Reference: PubChem BioAssay (NCATS)
# Inconclusive results are not listed. Where a call stands in place of a potency, no number is given. Activity calls are given as the source filed them. The call rests on the fitted dose curve; in most records, active means well fitted inhibition curve with a large enough effect; inconclusive means small, poorly fitted or top-dose-only effect; inactive means no such curve, though single readings can be large or run the other way.
# Test: Primary qHTS for inhibitors of nuclear receptor binding SET domain protein 2 (NSD2) in an RCH-ACV wild type WT cells (2C) (AID 1645877); further: nearly all actives have a fitted effect of over 70% in size
# Details: RCH-ACV (leukaemia line) NSD2 WT (2C) viability, CellTiter-Glo, 72 h; series mostly up to 44.9 µM
SMILES,Potency,"activity change, negative = cell killing"
CO/N=C(/C(=O)N[C@@H]1C(=O)N2C(C(=O)O)=C(Cn3ccc(=N)n3CCO)CS[C@H]12)c1csc(N)n1,inactive,–
CC1CC(C(O)C(C)(C)O)OC2CC3(C)C4(C)CCC5C(C)(C)C(=O)CCC5(C)C4CCC3(O)C12O (stereo not drawn),inactive,–
C[C@H]1CC(=O)Nc2cccc(-c3cnn(C(C)(C)C)c3)c2N1,inactive,–
O=C(CC1C(=O)Nc2ccccc21)OC[C@H]1O[C@@H](OCCc2ccc(O)cc2)[C@H](O)[C@@H](O)[C@@H]1O (stereo partly drawn),inactive,–
CC1(C)CCC2(C(=O)OC3OCC(O)C(O)C3O)CCC3(C)C(=CCC4C5(C)CC(O)C(OC6OC(COC7OCC(O)C(O)C7O)C(O)C(O)C6O)C(C)(C)C5CCC43C)C2C1 (stereo not drawn),–,-0.57% [at 9.23 µM] (inactive)
C/C=C(\C)C(=O)O[C@@H]1CC2[C@@H](CC=C3C[C@@H](O[C@H]4C[C@H](OC)[C@H](O[C@H]5C[C@H](OC)[C@H](O[C@@H]6O[C@H](C)[C@@H](O[C@H]7C[C@H](OC)[C@H](O[C@@H]8O[C@H](CO)[C@@H](O)[C@H](O)[C@H]8O)[C@@H](C)O7)[C@H](OC)[C@H]6O)[C@@H](C)O5)[C@@H](C)O4)CC[C@@]32C)[C@@]2(O)CC[C@H](C(C)=O)[C@@]12C (stereo partly drawn),–,-12.6% [at 9.23 µM] (inactive)
CC1CC(=O)C2=C(CCC3(O)C(O)c4c(O)cccc4C(=O)C23O)C1 (stereo not drawn),inactive,–
C/C1=C\CCC(C)CCO[C@@H]2O[C@H](CO[C@@H]3OC[C@H](O)[C@H](O)[C@H]3OC1=O)[C@@H](O)[C@H](O)[C@H]2O (stereo partly drawn),inactive,–
